Assay results taken from PubChem BioAssay AID624330 (Southern Research Specialized Biocontainment Screening …, 2012).
The campaign covered roughly 340,000 compounds. About 2,100 (0.62%) were called active.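 How the source made its calls: active means first-screen hits whose inhibition reached a set limit at any dose in the follow-up dose series; inconclusive means inhibition above the set first-screen limit but never retested; inactive means the rest.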 The list is a sample of the results. Results with a measured potency or affinity are listed apart.

target: Rac GTPase-activating protein 1 (Homo sapiens) (UniProt Q9H0H5); assay: blockers of MgcRacGAP-driven Rac1 GTP hydrolysis – biochemical, ADP Hunter fluorescence, primary and confirmatory, confirmation (AID 624330); details: MgcRacGAP-stimulated Rac1 GTP hydrolysis, at 30 µM, stronger effect = higher value, GST-tagged Rac1 F28L mutant substrate;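 further: fluorescence reports GDP produced by GAP-driven GTP hydrolysis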
Sequence (Q9H0H5 whole entry, looked up): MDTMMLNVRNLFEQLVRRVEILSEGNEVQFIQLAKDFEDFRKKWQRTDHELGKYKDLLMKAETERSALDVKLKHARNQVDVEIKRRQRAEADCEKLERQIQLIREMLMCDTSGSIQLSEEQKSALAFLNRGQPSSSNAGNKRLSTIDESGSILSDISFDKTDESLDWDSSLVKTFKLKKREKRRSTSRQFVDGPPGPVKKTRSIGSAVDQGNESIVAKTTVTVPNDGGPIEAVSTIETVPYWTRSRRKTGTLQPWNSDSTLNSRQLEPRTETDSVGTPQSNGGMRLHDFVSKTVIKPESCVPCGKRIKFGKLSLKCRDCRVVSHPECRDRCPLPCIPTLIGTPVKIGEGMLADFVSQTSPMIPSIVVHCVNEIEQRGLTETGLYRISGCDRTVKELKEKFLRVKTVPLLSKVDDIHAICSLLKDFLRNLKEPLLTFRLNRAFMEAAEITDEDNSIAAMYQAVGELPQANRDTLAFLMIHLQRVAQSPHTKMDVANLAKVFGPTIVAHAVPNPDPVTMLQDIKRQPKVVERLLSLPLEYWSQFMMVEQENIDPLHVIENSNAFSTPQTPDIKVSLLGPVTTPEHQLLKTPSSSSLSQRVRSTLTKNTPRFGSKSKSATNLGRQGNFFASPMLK

inhibition, inactive:
COc1ccccc1NC(=O)c1ccc[n+]([O-])c1 4.42%, Cc1cc(F)ccc1S(=O)(=O)Nc1ncnc2sccc12 -6.18%, COc1ccc(CNC(=O)O[C@@H]2C[C@H]3C(=O)N(c4ccccc4)C(=O)[C@H]3[C@@]3(CN(S(=O)(=O)c4ccc(C)cc4)C[C@H]3C)[C@@H]2O)cc1OC 13.3%, Cc1cn([C@@H](CCCCNC(=O)OC(C)(C)C)C(=O)NCCCCCCCCCCC(=O)N2CCN(C(=O)OC(C)(C)C)CC2)nn1 3.56%, Cc1ccccc1SCC(=O)OCC(=O)NCCNC(=O)COC(=O)CSc1ccccc1C 2.21%, CCN(CC)c1ccc(NC(=O)COC(=O)CSc2ccc(Br)cc2C)cc1 7.43%, O=C(Cn1ccc(C(F)(F)F)n1)N=Nc1c(O)[nH]c2ccccc12 4.76%, CCc1ccc(S(=O)(=O)NCCc2cn3cccc(C)c3n2)s1 4.85%, COc1ccc(N=Cc2sc3ccccc3c2Cl)cc1 11%, Cc1ccc(O)c(N=Cc2ccc(C)s2)c1 -11.5%, O=[N+]([O-])c1ccc(O)c(N=Cc2sc3ccccc3c2O)c1 27.9%, Oc1c(C=Nc2ccc(Cl)cn2)sc2ccccc12 8.33%, CN(C)C(=O)CSc1nc(-c2ccccc2)c(-c2ccccc2)o1 2.82%, O=C(Oc1ccc(OC(=O)c2ccncc2)cc1)c1ccncc1 5.17%, COc1ccc(OC(=O)c2ccc(OC)c(S(=O)(=O)N3CCOCC3)c2)cc1 22.8%, O=C(Nc1ccc2c(c1)OCCO2)c1ccc(Br)c(S(=O)(=O)N2CCOCC2)c1 -4.87%, COc1ccc(C(=O)Oc2ccc3c(c2)OCO3)cc1OC 7.69%, COc1ccc(CCN2C(=O)c3ccccc3NC2c2cc(Cl)c(O)c(OC)c2)cc1 (configuration not stated) 7.25%, COC(=O)c1c(NC(=O)CC2SC(N)=NC2=O)sc(C)c1C (configuration not stated) -4.36%, Nc1cc2c(cc1Cl)N(Cc1ccccc1)C(=O)CO2 4.01%, Cc1cc2c(NCC(C)O)ncnc2s1 (configuration not stated) 8.37%, CSCC(=O)N1CCCC(N2CCN(c3ccc(F)cc3)CC2)C1 (configuration not stated) 15.7%, Cc1ccccc1OCC(=O)Nc1ccc(N2CCN(C(=O)c3ccco3)CC2)cc1 10.3%, COc1ccc(CCNC(=O)COC(=O)c2cc(OC)c(OC)cc2OC)cc1OC 7.3%, C=CCc1cc(Cl)ccc1OCCOCCN(C)C 22%, C=CCc1cc(Cl)ccc1OCCCNC(C)C 23.5%, C=CCc1cc(Cl)ccc1OCCNCCOC 10.8%, C=CCc1ccccc1OCCn1ccnc1 9.27%, C=CCc1cc(Cl)ccc1OCCCn1ccnc1 19.6%, C=CCOc1ccc(Cl)cc1CNCCCN1CCOCC1 1.5%, C=CCc1cc(C)ccc1OCCn1ccnc1 17.7%, C=CCc1cc(C)ccc1OCCOCCn1ccnc1 15.9%, COc1ccc(NC(=O)N2CCN(S(=O)(=O)c3ccc(F)cc3)CC2)c(OC)c1 7.35%, CCCCCCCNC(=O)C1(CC2CC(c3ccc(Cl)cc3)=NO2)CCN(C(=O)CCCCCBr)CC1 (configuration not stated) 3.79%, COc1ccc2cc(CN(CC3COCCO3)S(=O)(=O)c3ccccc3)c(=O)[nH]c2c1 (configuration not stated) -14.3%, Cc1onc(-c2ccccc2)c1C(=O)N/N=C/c1ccco1 4.91%, N#Cc1ccc(NC(=O)Cn2c3[n+](c4ccc(C(F)(F)F)cc42)CCCCC3)cc1 -1.69%, CNc1nc(-c2ccc3c(c2)CCN3C(=O)c2ccccc2C)cs1 10.3%, COc1ccc(-c2cc(C(=O)Nc3cccnc3Cl)no2)cc1 9.21%, C=CCn1ccc2c([N+](=O)[O-])cccc2c1=O 8.97%, COCCNC(=O)c1ccccc1NC(=O)c1ccccc1N(C)S(=O)(=O)c1ccc(C)cc1 3.63%, CC1CCCN(C(=O)c2cc(S(=O)(=O)N3CCCCC3)c[nH]2)C1 (configuration not stated) -0.16%, CCCc1nc(NCc2ccccc2)c(C#N)c2c1CCCC2 8.86%, Cc1c(NC(=O)c2ccc(S(=O)(=O)N3CC(C)OC(C)C3)cc2)c(=O)n(-c2ccccc2)n1C (configuration not stated) 4.26%, COc1ccc(NC(=O)CCC(=O)c2ccc(C(C)C)cc2)cc1 12.2%, COc1ccc(C(=O)CCC(=O)Nc2cccc(Cl)c2)cc1 4.1%, CCOc1ccccc1N1CCN(CC(=O)Nc2ccnn2C2CCCC2)CC1 5.05%, CN(C(=O)CSc1nc2scc(-c3ccccc3)c2c(=O)[nH]1)c1ccccc1 6.96%, O=C1c2ccccc2CN2C(=O)c3ccccc3CN12 3.55%, Cc1ccc(CN2CCN(C/C=C/c3ccc(F)cc3)CC2CCO)o1 (configuration not stated) 7.9%, COc1ccccc1/C=C/CN1CCN(Cc2ccc(C)o2)C(CCO)C1 (configuration not stated) 11%, COc1ccc(/C=C/CN2CCN(CC(C)C)C(CCO)C2)cc1 (configuration not stated) 5.86%, CC(C)CCN1CCN(C/C=C/c2ccco2)CC1CCO (configuration not stated) 14.2%, CC(C)(C)c1ccc(OC(=O)c2ccc3snnc3c2)cc1 4.25%, CC(=O)N/C(=C\c1ccccc1)C(=O)OCC(=O)NC(=O)c1ccccc1 5.8%, CC(OC(=O)C1CC(=O)N(Cc2ccco2)C1)C(=O)Nc1cccc(C#N)c1 (configuration not stated) 6.14%, O=C(CN(C(=O)c1csnn1)c1ccc(F)cc1)NCCc1ccccc1 7.07%, COc1ccc(C(O)Cc2nccn2C)cc1 (configuration not stated) 2.89%, Cc1cccc(-n2cnc(C(=O)O)c2)n1 4.99%, Cn1nccc1C(=O)Nc1ccc(Cl)cc1 -1.74%, CC(=O)Nc1ccc(NC(=O)c2ccnn2C)cc1 3.95%, C=CCN(C(=O)c1csnn1)C(C(=O)NC1CCCC1)c1ccc(F)cc1 (configuration not stated) 5.68%
